Source: PubChem BioAssay (NCI)
About 79,000 compounds went through this panel and 15% of them were active in at least one assay; those are over-represented in the sample as a whole. Values without a mark were called inactive. Calls of active or inactive are those of the source. No stated cut-off is given here; in the data, active means growth inhibition above about 70%; inactive means the rest.

Test: NCI Yeast Anticancer Drug Screen. Data for the rad50 strain (AID 155);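 further: 0% = growth of vehicle-only cultures of the same strain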
Conditions: S. cerevisiae rad50 strain growth inhibition, hits give high values
Method: Growth inhibition of yeast strains with defined genetic alterations is measured as a screen for potential anti-cancer activity. Selected strains with alterations in DNA damage repair or cell cycle control were exposed to compounds and growth inhibition was measured relative to vehicle treated controls. The strain used in this assay is rad50

[1] = at 5.0 µM (retest, dose inferred, filed as 0.5)
[2] = at 50.0 µM (retest, dose inferred, filed as 5.0)

CN(C)CC/C(=N\Nc1ccc(Cl)cc1Cl)c1ccccc1
growth inhibition [1]: 90% (active) | growth inhibition [2]: 99% (active) | growth inhibition (at 50.0 µM): 99.5% (active)

Cc1cc(C(=O)O)c(C)c2c1sc1ccccc12
growth inhibition [1]: 6% | growth inhibition [2]: 87% (active) | growth inhibition (at 50.0 µM): 76.8% (active)

CCC(c1ccc(Cl)cc1)C(C#N)c1ccc(Cl)cc1 (configuration not stated)
growth inhibition [1]: 10% | growth inhibition [2]: 55% | growth inhibition (at 50.0 µM): 84.3% (active)

O=C(O)CCCCCCCCCCOc1ccc(Cl)cc1Cl
growth inhibition [1]: -3% | growth inhibition [2]: -8% | growth inhibition (at 50.0 µM): 98% (active)

COc1ccccc1NC(=O)O/N=C(/Cl)C(C)C
growth inhibition [1]: 1% | growth inhibition [2]: 70% (active) | growth inhibition (at 50.0 µM): -4.65%

Clc1nc(Cl)c(Cc2ccccc2)c(Cl)n1
growth inhibition [1]: 43% | growth inhibition [2]: 97% (active) | growth inhibition (at 50.0 µM): 91% (active)

N#Cc1c(-c2ccc(Cl)c(Cl)c2)c(-c2ccc(Cl)c(Cl)c2)nn(CCO)c1=O
growth inhibition [1]: 73% (active) | growth inhibition [2]: 96% (active) | growth inhibition (at 50.0 µM): 97.8% (active)

CCCC1=C(c2ccccc2)C(O)(c2ccccc2)C(CCC)C1=O (configuration not stated)
growth inhibition [1]: 0% | growth inhibition [2]: 46% | growth inhibition (at 50.0 µM): 97.8% (active)

Cc1c2cnccc2c(C)c2c1c1ccccc1n2CCOC(=O)c1ccccc1
growth inhibition [1]: 9% | growth inhibition [2]: 94% (active) | growth inhibition (at 50.0 µM): 96.4% (active)

CCOC1=Cc2c(oc3c(C(C)(C)C)cc(OCC)cc23)OC(C(C)(C)C)=C1
growth inhibition [1]: 22% | growth inhibition [2]: 95% (active) | growth inhibition (at 50.0 µM): 71.2% (active)

O=C(Cc1nc2ccccc2s1)Nc1cccc(C(F)(F)F)c1
growth inhibition [1]: 41% | growth inhibition [2]: 98% (active) | growth inhibition (at 50.0 µM): 92.2% (active)

CC[N](CC)[Ge]([CH2]C)[CH2]C.CC[N](CC)[Ge]([CH2]C)[CH2]C
growth inhibition [1]: 34% | growth inhibition [2]: 98% (active) | growth inhibition (at 50.0 µM): 57%

CC(C)SC(=S)Nc1cc(Cl)c(Cl)cc1Cl
growth inhibition [1]: 7% | growth inhibition [2]: 85% (active) | growth inhibition (at 50.0 µM): 99.5% (active)

O=C(O)c1cc2ccc(Cl)cc2c2c1C(=O)c1cc(Cl)ccc1-2
growth inhibition [1]: 12% | growth inhibition [2]: 50% | growth inhibition (at 50.0 µM): 90.3% (active)
